# Sampled rows, rich in hits. Any-hit rate of the full collection: about 2.2%.
# Nox1 inhibitor = blocks human NADPH oxidase 1 activity | 16,000 tested, 0.81% active | inhibition, % at 6.7 µM | HT29 cells, luminol chemiluminescence ROS
# luminol inh ctr = luminol signal inhibition, Nox1 inhibitor counter-screen; HRP/luminol/H2O2 chemiluminescence counterscreen; inhibition, % at 6.7 µM; 16,000 tested, 0.4% active; also: reference of the scale not given here
# NOTCH ag = NOTCH pathway agonism. AID 434982. activation, % at 2.5 µM. NOTCH signaling luciferase reporter cells, luminescence. 15,000 tested, 0.4% active; in the data active = activation above about 2.2%
# PME-1 Maybr inh = PME-1 (human) inhibition, Maybridge primary screen | inhibition, % at 9 µM | recombinant PME-1, FP-Rh probe fluorescence polarization | 16,000 tested, 0.5% active; in the data active = inhibition above about 30%
# The depositor's hits bear a star. Rule as the data show it, unless noted: active = inhibition above about 75%; inactive = the rest.
SMILES,Nox1 inhibitor,luminol inh ctr,NOTCH ag,PME-1 Maybr inh
O=[N+]([O-])/C=C/c1ccc(OCc2ccccc2)cc1,-48.4,2.7,-0.5,-6.8
Nc1c([N+](=O)[O-])cncc1[N+](=O)[O-],-95.7,2.0,-0.3,-6.7
CNC(=O)Oc1ccc(-c2nc(CSc3ccc(Cl)cc3)cs2)cc1,-27.2,101.7*,0.2,-10.6
O=C1C(Cl)=C(Cl)C(=O)c2ccccc21,34.0,12.8,-1.0,44.7*
